# Only a selection was taken, and hits are over-represented in it overall.
# CBX7 AlphaScr – blocks human CBX7 binding to H3K27me3 peptide. AlphaScreen His6-CBX7 / biotin-H3K27me3 peptide binding; active compounds read low. normalised signal (fraction of DMSO) (concentration not given with the values). O95931. 1.1% of 66,000 active; in the data active means normalised signal below about 0.5
# Target sequence (O95931 whole entry, looked up): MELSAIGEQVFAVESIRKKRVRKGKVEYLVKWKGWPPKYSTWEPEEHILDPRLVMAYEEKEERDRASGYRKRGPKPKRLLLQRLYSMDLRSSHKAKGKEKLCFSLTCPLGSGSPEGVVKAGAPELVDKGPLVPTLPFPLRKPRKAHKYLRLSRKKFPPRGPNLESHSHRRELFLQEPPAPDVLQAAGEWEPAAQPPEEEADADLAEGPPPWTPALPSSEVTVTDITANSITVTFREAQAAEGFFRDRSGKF
# Numbers stand for hits; i = inactive.
SMILES,CBX7 AlphaScr
Cc1ccc(-c2csc3ncn(CC(=O)Nc4ccc(C)c(F)c4)c(=O)c23)cc1,i
O=C(CN1CCCC1)Nc1c2c(nc3c1CCC3)CCC2,0.27
COc1cccc(NC(=O)CSc2nc3nc(C)c(Cc4cccc(C)c4)c(C)n3n2)c1,i
c1ccc(-n2c(SCc3nc4ccccc4[nH]3)nc3ccccc32)cc1,i
CCCCN(C)S(=O)(=O)c1ccc(C(=O)Nc2nnc(-c3ccc(Cl)s3)o2)cc1,i
COc1ccc(-c2nnc(NC(=O)c3ccc(S(=O)(=O)N4CCOCC4)cc3)o2)cc1,i
Cc1n[nH]c(C)c1CCOc1ccccc1Cl,i
CCOc1ccccc1NC(=O)c1ccc2c(c1)C(=O)N(c1cccc(OC)c1)C2=O,i
Cc1ccc(C)c(-c2csc(Nc3ncccn3)n2)c1,i
CCOc1cc2c(cc1OCC)C(c1cccc(OC)c1OC)NCC2 (configuration not stated),i
N#Cc1nc(COc2ccc(Br)cc2)oc1N1CCCC1,0.47
CCN(CCCNC(=O)CC(C(=O)N1CCc2ccccc21)n1ccnc1)c1cccc(C)c1 (configuration not stated),0.225
COc1ccc(Cc2noc(-c3cc(-c4ccncc4)nc4ccccc34)n2)cc1,0.49
COc1cccc(-c2cc(C(=O)Nc3ccccc3C(C)C)c3ccccc3n2)c1,i
Oc1cccc(-c2nc(-c3ccccc3)c(-c3ccc(F)cc3)[nH]2)c1,0.348
COc1cccc(NC2c3ccccc3C(=O)N2Cc2ccccc2)c1 (configuration not stated),i
Cc1ccc(CCNC(=O)CN2C(=O)COc3ccc(C(C)(C)C)cc32)cc1,i
COc1ccc(CNC(=O)C2CC(=O)N(CCC(C)C)C2)cc1 (configuration not stated),i
O=C(CCc1ccccc1)Nc1nc(-c2ccc(F)cc2)cs1,i
Oc1cccc(-c2nc(-c3ccccc3)c(-c3ccccc3)[nH]2)c1,0.341
Cc1ccc(NC(=O)C(NS(=O)(=O)c2ccc3c(c2)CCC(=O)N3)c2ccccc2)cc1F (configuration not stated),i
N#Cc1nc(COc2ccccc2Cl)oc1N1CCCCCC1,i
c1ccc(CSc2nc3ccccc3o2)cc1,i
Cc1ccc(Nc2c(-c3ccccc3)nc3cc(C)ccn23)cc1,i
Cc1ccc(Nc2c(-c3c(F)cccc3Cl)nc3cccc(C)n23)cc1,i
SMILES,CBX7 AlphaScr
Cc1nc2c(C(=O)NC3CCCC3)c[nH]n2c(=O)c1Cc1ccc(Cl)cc1,i
Cc1cccc2nc(-c3ccccn3)c(Nc3ccccc3)n12,0.0053
CCc1ccc2c(c1)c(=O)c(S(=O)(=O)c1ccccc1)cn2CC(=O)Nc1ccccc1OC,i
CCCCC(=O)Nc1c2c(nc3c1CCC3)CCCC2,i
CCCCN(CCCC)S(=O)(=O)c1ccc2oc(C(=O)NC(C)CC)c(C)c2c1 (configuration not stated),i
CCCN(CCC)C(=O)c1c[nH]c2ccc(S(=O)(=O)Nc3ccc(OCC)cc3)cc2c1=O,i
O=C(Nc1nnc(C2CC2)o1)c1ccc(S(=O)(=O)N2CCCCCC2)cc1,0.0011
CC1=Nc2cc(C(=O)NCCCN3CCN(C)CC3)ccc2Sc2ccc(Cl)cc21,i
Cc1ccc(N(CC(=O)NCCSc2nc3ccccc3s2)S(=O)(=O)c2ccccc2)cc1,i
COc1ccc(N2C(=O)CCC(C(=O)Nc3ccc(F)cc3F)C2c2ccc(OC)c(OC)c2)cc1 (configuration not stated),i
CC1CCC(NC(=O)Cn2nc(-c3ccccc3)c3cc(Cl)ccc32)CC1 (configuration not stated),i
Cc1[nH]c2c(Cl)cccc2c1CCNS(=O)(=O)c1ccc(C(C)(C)C)cc1,i
COc1ccc(Cl)cc1S(=O)(=O)NCCc1c(C)[nH]c2ccc(F)cc12,i
COC(=O)c1c[nH]n2c(NC3CCC(C)CC3)c(-c3ccc(Cl)cc3)nc12 (configuration not stated),0.33
Cc1nnc(NC(=O)c2ccc(S(=O)(=O)N3CCOCC3)cc2)o1,i
Cc1cccc(-n2ccnc2SCC(=O)Nc2ccc(F)cc2F)c1,i
COc1ccccc1NC(CNS(=O)(=O)c1ccccc1)c1ccccc1 (configuration not stated),0.47
COc1ccccc1CNc1ccc2c(c1)ncn2-c1ccc(C)cc1,0.22
CCN(CC)C(=O)c1ccc2c(c1)N(Cc1ccccc1F)C(=O)c1ccccc1S2,i
COc1ccccc1OCCCCc1c(C)n[nH]c1C,i
NCC(CCN1CCCCC1)(c1ccccc1)c1ccccc1,i
O=C(Nc1ccc(Cl)cc1Cl)c1cnn2cccnc12,i
Cc1nc(C)c(-c2csc(Nc3ccc(C(=O)O)cc3)n2)s1,i
Clc1ccc(-c2nc3ncccn3c2NC2CCCC2)cc1,i
CCn1c(=O)cc(OCC(=O)Nc2ccccc2OC)c2ccccc21,i
SMILES,CBX7 AlphaScr
COc1cccc(-c2nnc(SCC(=O)Nc3ccccc3F)n2-c2ccccc2)c1,i
CCCCCCC(C)NC(=O)c1c(-c2ccccc2)noc1C (configuration not stated),i
Cc1ccc(N2C(=O)c3ccccc3C2Nc2ccc(Cl)cc2Cl)nc1 (configuration not stated),i
O=C(CCCN1C(=O)c2ccccc2C1=O)Nc1c2c(nc3c1CCC3)CCC2,i
COc1cc(C)c(S(=O)(=O)NCCc2c(C)[nH]c3ccc(C)cc23)cc1C,0.38
Fc1cccc(Nc2nc3nonc3nc2Nc2cccc(F)c2)c1,i
Cc1ccccc1N1C(=O)c2ccccc2C1Nc1ccc(Br)cc1F (configuration not stated),i
Cc1ccc(-n2ncc3c(NCc4cccnc4)ncnc32)c(C)c1,i
O=C(Cn1ccc2ccccc2c1=O)Nc1nc2ccccc2s1,i
CCc1ccc(S(=O)(=O)Nc2ccc3oc4c(c3c2)CC(C(C)(C)C)CC4)cc1 (configuration not stated),i
CC1CCN(S(=O)(=O)c2ccc3nc(-c4ccccn4)cc(C(=O)NC4CCCCC4)c3c2)CC1,i
COc1ccc(Nc2ncc(C(=O)Nc3cnc4ccccc4c3)c3ccccc23)cc1,i
Cc1ccc2c(c1)Oc1cc([N+](=O)[O-])cc(Oc3ccc(Cl)cc3)c1C(=O)N2,0.2
Cc1cc2ncn(CC(O)COc3ccc(C(C)C)cc3)c2cc1C (configuration not stated),i
COc1ccc(Nc2oc(COc3ccccc3F)nc2C#N)cc1,i
CC(C)c1ccc(Nc2cc(C(=O)NCc3ccc4c(c3)OCO4)c3ccccc3n2)cc1,i
COc1ccc(NC2c3ccccc3C(=O)N2Cc2ccccc2Cl)cc1OC (configuration not stated),i
CCOc1ccc(C2C(N3C(=O)c4ccccc4C3=O)C(=O)N2c2ccc(Br)cc2)cc1 (configuration not stated),i
O=C(NC1CCCc2ccccc21)C1CCN(S(=O)(=O)c2cccnc2)CC1 (configuration not stated),i
COc1ccccc1-c1csc(NC(=O)c2ccc(S(=O)(=O)N(C)c3ccccc3)cc2)n1,i
O=C(Cn1ccc2ccccc2c1=O)N1CCC(Cc2ccccc2)CC1,i
CCN1CCN(c2oc(COc3ccc(Cl)cc3)nc2C#N)CC1,i

# High-throughput results (PubChem BioAssay)
